Giardia killer: kills Giardia lamblia | Giardia lamblia trophozoite viability | activity change, % at 7.66 µM, hits read low | 340,000 tested, 0.15% active; in the data active = activity change below about -80%; inconclusive = between about -30% and that limit;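 note: parasites exposed to compound for two days anaerobically before the ATP read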
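Luminescent ATP signal served as the viability read-out, measured 15-30 min after adding ATP detection reagent to trophozoites that had been incubated with compounds for 48 hrs at 37 deg C anaerobically at 100 cells/well.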
HT1080 IDH1KD tx: kills HT-1080 cells with IDH1 knockdown; HT-1080 IDH1 knockdown viability, ATP luminescence, 48 h; Potency, µM (highest dose often 46.1 µM), actives largely listed as cytotoxic; 360,000 tested, 2% active
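After a 2 h attachment period, IDH1KD HT-1080 cells took pin-transferred compound for 48 h at 37 °C; ATP-based luminescence after 10 min room-temperature reagent incubation reported viability.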
HepG2 viability: counter-screen for TGF-b inhibitors: cytotoxicity in HepG2 cells; Potency, µM (series often up to 46.1 µM), most hits filed as cytotoxic; HepG2 CAGA-GFP viability, ATP luminescence, 18 h; 410,000 tested, 0.76% active
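HepG2 CAGA-GFP cells (1000/well, DMEM with 1% FBS) received compound, then TGF-beta at 500 pg/mL final, and were incubated 18 hours at 37 degrees C. Viability was read by CellTiter-Glo luminescence. Media-only wells were set as complete cell-killing and DMSO as no toxicity.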
HT1080NT lethal: kills 2HG-producing HT-1080-NT fibrosarcoma cells. HT-1080-NT fibrosarcoma viability, CellTiter-Glo ATP luminescence, 48 h. Potency, µM (top dose mostly 46.1 µM), actives largely listed as cytotoxic. 360,000 tested, 1.6% active. AID 686970;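 note: NT is the 2HG producing partner of a matched IDH1 knockdown line; nearly all actives have a fitted effect of over 55% in size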
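Viability by CellTiter-Glo luminescence after 48 h compound exposure at 37C of HT-1080-NT cells (750/well, RPMI, 5% FBS). % activity scaled between DMSO wells and medium-only wells, then curve-fitted and categorized by curve class.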
IL1B secr inh: blocks inflammasome-driven IL-1 beta release; THP-1 LPS/ATP IL-1B secretion, AlphaLISA, 16 h; stronger effect = lower value; activity change, % at 57.5 µM; 360,000 tested, 4.7% active; AID 743279; in the data active = activity change below about -50%; inconclusive = mostly about -30% to -49%
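THP-1 cells pretreated 1 hr with compounds (up to 57.5 uM final), then stimulated with LPS (250 ng/mL final) plus ATP (1.25 mM final); secreted IL-1B measured by AlphaLISA after 16 hr, decreased signal indicating inhibition.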
TGFb SMAD3 inh: blocks TGF-b signaling; 410,000 tested, 1.2% active; HepG2 CAGA-GFP TGF-b/SMAD3 reporter, GFP fluorescence, 18 h; TGF-beta stimulated, 500 pg/mL final; Potency, µM (top dose mostly 46.1 µM), most hits filed as inhibitors; note: nearly all actives have a fitted effect of over 65% in size
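Cell-based qHTS in HEPG2 carrying a CAGA-GFP Smad reporter; compounds added before 500 pg/mL final TGF-beta, 18 h incubation at 37 degrees C, GFP fluorescence quantified per cell by imaging cytometry.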
A number is an active result; - = inactive; ? = inconclusive; . = no result given; ! = not confirmed by another sample. This is a sample that favours compounds with a hit; in the whole collection about 6.5% have one here. Unless noted, calls come from the whole dose curve; as a rule, active = well fitted curve in the direction sought with a large enough effect; inconclusive = small, poorly fitted or top-dose-only effect, or another doubt; inactive = no such curve, though single readings can be large; an effect the other way counts as inactive or inconclusive.

SMILES | Giardia killer | HT1080 IDH1KD tx | HepG2 viability | HT1080NT lethal | IL1B secr inh | TGFb SMAD3 inh
COc1cccc(NC(=O)c2ccc3c(c2)OCCO3)c1 | ? | ? | 14µM | ? | ? | -
Cc1ccc(C(=O)NCCN2C3=NC[C@H](Cc4ccc(O)cc4)N3C[C@H]2Cc2ccc(O)cc2)cc1Br | - | - | - | - | - | -
O=C(c1cccs1)N1CCc2c([nH]c3ccccc23)C1c1ccccn1 (stereo unspecified) | - | - | - | - | ? | -
N=c1n(Cc2ccc(Cl)cc2)c2ccccc2n1CC(O)COc1ccccc1 (stereo unspecified) | - | 15µM | - | 21µM | -97 | ?
O=C1NC[C@H](Cc2ccc(O)cc2)N(C[C@H]2CCCN2C[C@H](Cc2ccc(O)cc2)N2C[C@H](Cc3ccc(O)cc3)N(CCc3ccccc3)C(=O)C2=O)C1=O | . | - | - | - | - | -
Cn1c(=O)c2c(nc(CN3CCc4ccccc4C3)n2Cc2ccc(F)cc2)n(C)c1=O | - | - | - | - | - | ?
O=C(Cn1cc([N+](=O)[O-])nc1[N+](=O)[O-])N1CCN(c2ccccc2)CC1 | - | 26µM | - | - | ? | ?
CCCN1C(=O)c2[nH]nc(-c3ccccc3O)c2C1c1ccc(OCc2ccccc2)c(OC)c1 (stereo unspecified) | . | . | - | . | . | 12.6µM
CCOC(=O)N1CCN(CC(O)COCCC23CC4CC(CC(C4)C2)C3)CC1 (stereo unspecified) | ? | - | - | - | - | -
CCN(CC)S(=O)(=O)c1cccc(C(=O)N/N=C/c2cccc(O)c2O)c1 | - | ? | - | ? | - | ?
CCc1cccc2c(C(=O)CN3C(=O)N(C)C4(CCCCC4)C3=O)c[nH]c12 | - | 16µM | - | 18µM | - | ?
O=C(c1ccccn1)c1conc1C(=O)c1ccc(Br)cc1 | - | - | - | - | - | -
O=C(Nc1cccc(-c2cn3ccccc3n2)c1)c1cnccn1 | - | - | - | - | - | -
CCOc1ccc2nc(NC(=O)CSc3nc4c(c(=O)n(C)c(=O)n4C)n3C(C)C)sc2c1 | - | - | - | - | - | ?
Cc1ccc(NC(=O)CCCSc2ccccc2)cc1S(=O)(=O)N1CCOCC1 | - | - | - | - | -52 | ?
O=C(CCCCCNc1nc(=S)[nH]c2ccccc12)NCCc1ccc(Cl)cc1 | - | - | - | - | - | ?
CCC(C)NC(=O)c1cc2c(=O)[nH]c3ccc(C)cc3c2s1 (stereo unspecified) | - | - | - | - | -52.5 | -
COc1ccc(/C=C/C(=O)C(C(N)=O)=C2SCCS2)cc1 | - | - | - | - | ? | ?
COc1ccc2c(c1)CCCN2C(N)=O | - | - | - | - | - | -
CCc1cc(=O)oc2cc(OC3CCCCC3=O)ccc12 (stereo unspecified) | - | - | - | - | - | -
O=C(c1ccccc1)c1ccc2cc(O)ccc2c1 | - | ? | - | ? | -54 | -
O=C(Nc1ccncc1)c1ccc2ccccc2c1 | - | - | - | - | -61 | -
COc1cccc(C2c3c(-c4cc(Cl)c(C)cc4O)n[nH]c3C(=O)N2Cc2cccnc2)c1 (stereo unspecified) | - | ? | - | ? | ? | -
CN1C(=O)/C(=C/c2ccccc2Cl)Sc2ccc(C(=O)N3CCCC3)cc21 | - | - | - | - | - | ?
N#C/C(=C\c1ccc(-c2ccc(Br)cc2)o1)C(=O)NCCc1c[nH]c2ccccc12 | - | - | - | - | -61.2 | -
SMILES | Giardia killer | HT1080 IDH1KD tx | HepG2 viability | HT1080NT lethal | IL1B secr inh | TGFb SMAD3 inh
CC1(C)CC(=O)C=C(c2ccc(-c3ccccc3)cc2)C1=O | . | - | - | - | - | -
Cc1ccccc1NC(=O)C1C2/C=C\CCCCC21 (stereo unspecified) | - | - | - | - | - | -
COCC(C)NC(=O)Cn1c(SCc2ccccc2)nc2ccccc21 (stereo unspecified) | - | - | - | - | - | -
C/C(CC(=O)Nc1ccccn1)=N\NC(=O)c1ccccc1O | - | 9.2µM | - | 21µM | - | -
Cc1cc(Br)ccc1NC(=O)CCN1C(=O)c2ccncc2C1=O | - | - | - | - | - | -
CC1Cc2ccccc2N1C(=O)c1ccc2snnc2c1 (stereo unspecified) | - | - | - | - | -87 | -
O=C(CSc1nnc(-c2cccnc2)o1)Nc1ccccc1Br | - | - | - | - | - | -
Cn1c([N+](=O)[O-])cnc1N1CCN(c2nncs2)C1=O | -93 | - | - | - | - | -
O=C(Nc1cccc(-c2cn3ccccc3n2)c1)c1cccc(Cl)c1 | - | ? | - | ? | -104 | ?
O=C(CSc1n[nH]c(-c2ccccc2O)n1)N1CCCc2ccccc21 | - | 16.4µM | - | ? | - | -
Oc1cccc(-c2nc(-c3cccs3)c(-c3cccs3)[nH]2)c1 | . | . | - | . | . | 14.1µM
Cn1c(N)c(C(=O)CSc2nnc(-c3cccs3)n2C2CC2)c(=O)[nH]c1=O | - | - | - | - | - | -
CCOc1ccc(S(=O)(=O)N2CCN(c3ccccc3)CC2)c2cccnc12 | - | - | - | - | - | ?
O=C(OCn1ncc(Cl)c(Cl)c1=O)c1ccc(C(F)(F)F)cc1 | - | ? | 10µM | ? | -99 | -
Cc1ccc(NC(=O)Cn2cc(C=O)c3ccccc32)cc1 | - | - | - | - | - | 7.9µM
CCCCCCn1c(/C=C/c2ccccc2)nc2ccccc21 | - | . | - | . | . | 16µM
CC(C)c1cc(-c2cc(C(=O)Nc3ccccc3)on2)nc(NC2CCCC2)n1 | - | - | - | - | - | -
CCn1ncc(CN2CCC(C(=O)Nc3cccc(-c4cccc(F)c4)c3)CC2)c1C | - | ? | - | - | - | -
CCN(CC)c1ccc(/C=N/Nc2nc3ccccc3[nH]2)cc1 | - | ? | - | ? | -85 | -
C[N+](C)(C)CCC(=O)N1C/C(=C/c2ccccc2)C(=O)/C(=C\c2ccccc2)C1 | - | 4.1µM | - | ? | -98 | 7.9µM
COc1ccc(NC(=O)CSc2ncc(-c3ccc(F)cc3)n2Cc2ccco2)cc1 | - | ? | - | ? | -61.6 | ?
COCCCNCC1C(Oc2ccc(Cl)cc2)C(=O)N1c1ccccc1C (stereo unspecified) | - | - | - | - | -76 | -
COc1cc2cc(C(=O)NC(C)c3cccc4ccccc34)c(N)nc2cc1OC (stereo unspecified) | . | 18µM | . | 26µM | ? | .
Cc1ccc(-c2nc3ccccc3o2)cc1NC(=O)Cc1cccs1 | - | - | - | - | - | ?
Cc1nn2c(=S)[nH]nc2[nH]c1=O | - | - | - | - | - | -
CC(C)OCCCNC(=S)N1CCC(C(=O)c2ccc(Cl)cc2)CC1 | - | ? | - | - | - | ?
CCOC(=O)CNC(=O)N1CCc2ccc(NC(=O)c3ccccc3Cl)cc2C1 | - | - | - | - | - | -
COC(=O)c1cc(S(=O)(=O)N(Cc2ccccc2)C(C)(C)C)c[nH]1 | - | 23µM | - | ? | - | -

Compound activity (PubChem)
